Bioassay records from PubChem.
SENP8 block-1 = blocks the human protease SENP8 | AID 2540 | hit rate 1.2% among 330,000 | purified SENP8, Z-RLRGG-aminoluciferin cleavage, luminescence | Q96LD8 | inhibition, % at 10 µM; in the data active = inhibition above about 50%
Target sequence (Q96LD8 whole entry, looked up): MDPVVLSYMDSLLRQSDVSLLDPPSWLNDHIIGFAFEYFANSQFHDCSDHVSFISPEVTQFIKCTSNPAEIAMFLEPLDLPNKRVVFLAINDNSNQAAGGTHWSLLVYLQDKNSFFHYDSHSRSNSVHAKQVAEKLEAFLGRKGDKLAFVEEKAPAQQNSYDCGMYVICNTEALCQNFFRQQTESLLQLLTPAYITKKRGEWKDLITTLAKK
Platelet DG rel = platelet dense granule release activity | AID 1663 | human platelet-rich plasma, SFLLRN dense granule ATP release, luminescence | hit rate 0.22% among 300,000 | inhibition, %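 (compounds screened at 7.5 µM in platelet-rich plasma)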;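 active = mean replicate score, as percent of positive control, at or above 50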
SENP6 inh = inhibitors of human SENP6 protease; Q9GZR1; Recombinant SENP6 catalytic domain, aminoluciferin luminescence; inhibition, % at 10 µM; hit rate 1.8% among 330,000;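 active = inhibition above about 50% at the single tested dose, limit read from the data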;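 also: plate controls were DMSO wells with enzyme for no effect and DMSO wells lacking enzyme for full effect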
SENP8 block-2 = inhibitors of human SENP8 protease. inhibition, % at 20 µM. AID 602440. recombinant SENP8, Nedd8 substrate fluorescence. hit rate 0.64% among 360,000. Q96LD8; in the data active = inhibition mostly above about 40%, no sharp cut-off; inactive = mostly below about 27%
SENP7 inh = SENP7 protease inhibition. inhibition, % at 5 µM. recombinant SENP7, Z-RLRGG-aminoluciferin luminescence, 40 min. Q9BQF6. AID 434973. hit rate 1.5% among 330,000;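 active = inhibition above about 50% at the single test dose, limit read from the data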;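 also: plate controls were DMSO with enzyme for no effect and no enzyme buffer wells for full effect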
Target sequence (Q9BQF6 706-1050 limits assumed): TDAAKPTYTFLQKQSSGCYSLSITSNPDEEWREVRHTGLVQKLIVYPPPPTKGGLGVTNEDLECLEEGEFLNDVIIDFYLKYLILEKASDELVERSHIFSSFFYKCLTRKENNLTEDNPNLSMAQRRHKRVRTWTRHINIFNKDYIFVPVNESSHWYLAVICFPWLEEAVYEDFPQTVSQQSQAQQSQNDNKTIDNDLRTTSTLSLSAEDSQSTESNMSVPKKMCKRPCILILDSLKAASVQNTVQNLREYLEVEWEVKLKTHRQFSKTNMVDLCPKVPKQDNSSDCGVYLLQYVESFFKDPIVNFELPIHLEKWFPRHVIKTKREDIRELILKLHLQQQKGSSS
SENP8 conf = confirmation of human SENP8 protease inhibitors | shares compounds with SENP7 inh | Recombinant SENP8, Z-RLRGG-aminoluciferin luminescence, 60 min | inhibition, % at 12.5 µM | hit rate 40% among 6,200;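 active = mean inhibition across replicates above about 50%, limit read from the data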
SENP6 confirm = confirmation of human SENP6 protease inhibitors; hit rate 58% among 6,200; shares compounds with SENP7 inh; recombinant SENP6, Z-RLRGG-aminoluciferin luminescence; inhibition, % at 12.5 µM
SENP7 confirm = human SENP7 inhibition, confirmed. shares compounds with SENP7 inh. recombinant SENP7, Z-RLRGG-aminoluciferin luminescence, 40 min. inhibition, % at 12.5 µM. hit rate 69% among 6,200. AID 488917
Casp3 SENP sel = caspase-3 inhibition (SENP selectivity assay). shares compounds with SENP7 inh. purified caspase-3, Z-DEVD-aminoluciferin luminescence, 60 min. hit rate 60% among 6,200. inhibition, % at 12.5 µM;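 active = mean inhibition above about 50%, limit read from the data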;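 also: plate controls were enzyme with DMSO for no effect and wells without caspase-3 for full effect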
SENP luc ctr = counter-screen for SENP inhibitors: luminescence interference; Pre-incubated SENP8/Z-RLRGG-aminoluciferin, luciferase luminescence interference; inhibition, % at 12.5 µM; AID 488919; hit rate 39% among 6,200; shares compounds with SENP7 inh;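 active = mean inhibition above about 50% when retested at one dose, limit read from the data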;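 also: plate controls were DMSO wells with completed reaction for no effect and substrate without enzyme for full effect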
An asterisk follows results filed as active; i = inactive; / = no result given. A selection: hits, their analogues and other compounds. The true share with any hit is near 2.4%.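 The calls were made as follows, unless noted: active = mean inhibition above about 50% in the one-dose retest (limit read from the data); inactive = the rest.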

SMILES	SENP8 block-1	Platelet DG rel	SENP6 inh	SENP8 block-2	SENP7 inh	SENP8 conf	SENP6 confirm	SENP7 confirm	Casp3 SENP sel	SENP luc ctr
CN1CCc2nc(SCc3ccc(Cl)cc3)c(C#N)c(-c3cccs3)c2C1	69.0*	1.1	76.5*	/	38.0	-3.6	2.1	11.3	4.0	1.7
O=C(Nc1ccc(Cl)cc1)Nc1ccccc1C(=O)O	96.3*	52.5*	95.1*	-391.5	99.5*	7.6	100.8*	103.5*	99.3*	47.8
COc1ccc(-c2csc(NC(=O)c3ccccc3OC)c2C(=O)O)cc1OC	-8.7	-0.4	9.1	-153.8	1.3	/	/	/	/	/
Nc1ccc2oc(-c3ccccc3Cl)nc2c1	67.9*	6.4	90.6*	-239.8	76.5*	89.7*	89.6*	98.7*	87.3*	79.7*
C/C(=N/OC(=O)c1ccc(C)cc1)c1cccs1	98.3*	59.1*	97.1*	18.2	99.8*	98.3*	99.0*	101.9*	97.3*	97.0*
CCCCOc1ccc(-c2cc(C(F)(F)F)c(C#N)c(SCC(=O)O)n2)cc1	-4.4	-1.2	-7.0	-373.6	6.7	/	/	/	/	/
CCN(CC)c1ccc2nc3ccccc3[n+](CC)c2c1	23.2	2.9	29.0	13.5	19.3	/	/	/	/	/
O=C1CN(C(=O)COC(=O)[C@@H]2CCCN2S(=O)(=O)c2ccc(Cl)cc2)c2ccccc2N1	0.7	/	13.7	2.8	-5.9	/	/	/	/	/
Cc1ccc(NC(=O)/C(C#N)=C(\N)C(Cl)(Cl)Cl)nc1	-0.9	5.9	2.7	-67.5	6.0	/	/	/	/	/
N#Cc1c(C(F)(F)F)cc(-c2ccc(Cl)cc2)[nH]c1=O	68.8*	-4.1	51.5*	-313.1	22.9	-25.5	12.8	38.9	15.6	40.8
O=C(c1ccccc1)c1nnc(-c2ccncc2)o1	43.7	-28.3	57.9*	27.9	56.6*	67.7*	63.7*	86.5*	88.2*	56.8*
COC(=O)c1ccc(COC(=O)c2ccccn2)cc1	49.5	2.6	75.4*	13.0	82.4*	76.5*	74.0*	91.3*	91.8*	76.0*
O=C(CCCCCN1C(=O)c2ccccc2C1=O)Nc1ccc(S(=O)(=O)N2CCCCC2)cc1	-2.8	-1.3	5.9	12.0	-6.6	/	/	/	/	/
Oc1ccc(/C=N/Nc2ncc(Br)cn2)c(O)c1	57.9*	7.0	86.1*	8.7	71.7*	72.7*	73.0*	90.5*	69.8*	75.1*
Cc1ccc(/C=N/Nc2ccc(C(=O)O)cc2)s1	96.7*	83.0*	94.5*	-166.7	-6.9	52.1*	101.4*	104.1*	99.1*	100.1*
NC(=O)c1cc(C(=O)Cc2ccccc2)c[nH]1	1.9	2.9	-5.5	17.9	8.7	/	/	/	/	/
CCOC(=O)c1cnn(-c2ncnc3c2oc2ccccc23)c1N	9.5	2.2	15.5	15.4	72.7*	2.4	8.2	32.2	44.5	12.1
COc1ccc(/C=N/NC(=O)c2nn(-c3ccc(C)c(C)c3)c(=O)c3ccccc23)cc1	-7.7	3.2	-7.4	-10.7	-3.5	/	/	/	/	/
CC(=O)/C(N=Nc1cccc(C(F)(F)F)c1)=C(\C)O	-12.3	-1.4	1.9	7.8	-3.1	/	/	/	/	/
Cc1cccc(-c2noc(C3CCCCC3)n2)c1	20.8	0.7	62.9*	14.9	49.8	10.9	25.8	74.8*	22.5	10.3
Cc1ccc(-c2nc(C)c(C(=O)O)s2)cc1	93.4*	4.5	95.0*	-24.9	97.5*	98.9*	99.7*	103.2*	92.3*	98.2*
O=C(NC1(O)C(=O)c2ccccc2C1=O)c1ccc(C(F)(F)F)cc1	67.3*	-1.0	73.8*	81.0*	79.9*	79.2*	90.6*	83.5*	7.9	5.5
COc1cc(C=C(c2nc3ccccc3s2)c2nc3ccccc3s2)cc(OC)c1O	1.0	-7.4	13.0	-137.7	3.4	/	/	/	/	/
Cc1ccc(C(=O)c2coc3ccc(O)cc23)cc1	88.1*	2.3	86.3*	27.8	91.7*	6.1	93.8*	100.4*	84.3*	84.0*
COc1cc(C#Cc2ccc3cc(CCO)oc(=O)c3c2)cc(OC)c1	79.6*	/	84.3*	i	84.5*	80.6*	83.4*	94.7*	61.4*	65.2*
SMILES	SENP8 block-1	Platelet DG rel	SENP6 inh	SENP8 block-2	SENP7 inh	SENP8 conf	SENP6 confirm	SENP7 confirm	Casp3 SENP sel	SENP luc ctr
O=C(Oc1ccc2ccccc2c1)c1ccccc1	70.8*	-1.6	83.4*	4.7	-3.5	73.5*	86.2*	95.1*	65.7*	69.6*
ClCc1csc(-c2ccc(Cl)cc2)n1	-5.9	1.6	11.0	24.8	-8.8	/	/	/	/	/
O=C(N/N=C/c1ccc(Cl)cc1Cl)c1cccc(F)c1	76.6*	2.8	88.5*	20.1	88.4*	-5.9	10.3	33.4	32.0	6.9
COc1cccc(C(=O)Oc2ccc3ccc(O)cc3c2)c1	38.2	-0.9	68.7*	/	37.8	45.8	63.6*	80.0*	17.0	12.9
Cc1cc(C)c(NC(=O)CS(=O)CC(=O)N2CCN(c3cccc(C)c3C)CC2)c(C)c1 (centres undefined)	-19.6	-1.8	-27.9	3.5	-4.6	/	/	/	/	/
CCOc1ccc(N2C(=O)CSC2=S)cc1	2.9	-3.5	17.3	5.6	9.3	/	/	/	/	/
Cc1ccc(NC(=O)c2ccc3c(c2)OCO3)cc1Cl	39.8	0.6	69.1*	12.1	62.6*	14.5	50.5*	88.4*	49.0	10.5
Cc1ccc(NC(=S)N/N=C/c2c(Cl)cccc2Cl)c(C)c1	0.0	-4.6	3.4	29.1	10.0	/	/	/	/	/
CCOc1ccccc1N(C)C(=O)c1cn(C)c(=O)c2ccccc12	-6.6	3.5	2.9	2.1	-5.7	/	/	/	/	/
O=C(c1ccc(S(=O)(=O)N2CCCC2)cc1)N(c1ccccc1)C1C=CS(=O)(=O)C1 (centres undefined)	-0.4	-3.9	62.7*	2.9	2.4	6.3	6.4	5.2	0.4	1.5
CCOc1ccc(NC(=S)Nc2cccc3cnccc23)cc1	-2.7	9.0	86.9*	-42.4	63.5*	13.3	33.4	22.1	12.3	15.7
Cc1ccc(N=Nc2ccc(O)c3ncccc23)cc1C	-0.1	3.7	-20.3	26.2	-20.1	/	/	/	/	/
Cc1ccc(C(=O)C=Cc2ccc3c(c2)OCO3)c(C)c1	/	/	/	-33.6	/	/	/	/	/	/
COC(=O)c1ccc(OCCOc2ccccc2)cc1	-12.5	-3.2	22.0	13.9	15.8	/	/	/	/	/
N#CCCN1CCCc2cc(N=Nc3ccc(C(F)(F)F)cc3)ccc21	-10.4	-1.9	-6.5	34.4	3.3	/	/	/	/	/
COc1ccc(N2C(=O)c3ccccc3C2=O)cc1	1.4	7.0	-6.4	11.7	14.2	/	/	/	/	/
